Source: the supplement of paper PMC13380429

What was measured:
[1] = system: Vero E6 infected with SARS-CoV-2; assay: inhibition of SARS-CoV-2 cytopathic effect; higher = more antiviral protection, active = above 15; conditions: 48 h
[2] = system: Vero E6 infected with SARS-CoV-2; assay: morphology score (similarity to uninfected cells); higher = more like uninfected cells; conditions: 24 h

For `CC(C)(O)c1ccccc1CC[C@@H](SCC1(CC(=O)O)CC1)c1cccc(/C=C/c2ccc3ccc(Cl)cc3n2)c1` [montelukast], the “inhibition of SARS-CoV-2 cytopathic effect” value (“inhibition” for short) ([1]; 1 nM) was 0.18% (inactive), the “inhibition” value ([1]; 8.33 nM) was 0.4% (inactive) and the “inhibition” value ([1]; 100 nM) was -0.23% (inactive). The “inhibition” value ([1]; 833.33 nM) was -0.66% (inactive) and the “inhibition” value ([1]; 10000 nM) was -4.23% (inactive).

`O=c1cc(N2CCOCC2)oc2c(-c3cccc4c3sc3ccccc34)cccc12` was tested, and the “inhibition” value ([1]; 1 nM) was 1.01% (inactive), the “inhibition” value ([1]; 8.33 nM) was -0.44% (inactive) and the “inhibition” value ([1]; 100 nM) was 0.05% (inactive). For the same compound, the “inhibition” value ([1]; 833.33 nM) was 8.27% (inactive) and the “inhibition” value ([1]; 10000 nM) was 36.8% (active).

In the case of `C[C@]12CC[C@H]3[C@@H](CCC4=CC(=O)CC[C@@]43C)[C@@H]1CC[C@@H]2O` (10 µM), the morphology score [2] is reported as -0.0371.

`COc1cc2c(cc1O)C(CCc1ccc(Cl)cc1)N(C)CC2` (stereo unspecified) was tested, and the “inhibition” value ([1]; 1 nM) was 0.21% (inactive), the “inhibition” value ([1]; 8.33 nM) was 2.27% (inactive) and the “inhibition” value ([1]; 100 nM) was 0.29% (inactive). For the same compound, the “inhibition” value ([1]; 833.33 nM) was 0% (inactive) and the “inhibition” value ([1]; 10000 nM) was 0.49% (inactive).

For `O=c1cc(-c2cccc3c2Sc2ccccc2S3)oc(N2CCOCC2)c1`, the “inhibition” value ([1]; 1 nM) was 2.07% (inactive), the “inhibition” value ([1]; 8.33 nM) was -2.3% (inactive) and the “inhibition” value ([1]; 100 nM) was -0.67% (inactive). The “inhibition” value ([1]; 833.33 nM) was 3.55% (inactive) and the “inhibition” value ([1]; 10000 nM) was -1.33% (inactive).

In the case of `CNC(=O)c1ccc(N2C(=S)N(c3cnc(C#N)c(C(F)(F)F)c3)C(=O)C23CCC3)cc1F` [apalutamide], the “inhibition” value ([1]; 1 nM) is reported as 0.94% (inactive), the “inhibition” value ([1]; 8.33 nM) is reported as 1.02% (inactive) and the “inhibition” value ([1]; 100 nM) is reported as 1.33% (inactive). The “inhibition” value ([1]; 833.33 nM) was 0.68% (inactive) and the “inhibition” value ([1]; 10000 nM) was 1.02% (inactive).

With `Cc1cc(C)c(N)c(C#Cc2cccc(F)c2)n1` the “inhibition” value ([1]; 1 nM) was 1.69% (inactive), the “inhibition” value ([1]; 8.33 nM) was -1.37% (inactive) and the “inhibition” value ([1]; 100 nM) was 0.6% (inactive). The “inhibition” value ([1]; 833.33 nM) was 3.1% (inactive) and the “inhibition” value ([1]; 10000 nM) was 1.98% (inactive).

In the case of `NC[C@H]1CC[C@H](C(=O)O)CC1` [tranexamic-acid], the “inhibition” value ([1]; 1 nM) is reported as 1.98% (inactive), the “inhibition” value ([1]; 8.33 nM) is reported as 1.51% (inactive) and the “inhibition” value ([1]; 100 nM) is reported as 2.74% (inactive). For the same compound, the “inhibition” value ([1]; 833.33 nM) was 0.85% (inactive) and the “inhibition” value ([1]; 10000 nM) was -0.32% (inactive).

For `CC(NCCc1ccc(O)cc1)C(O)c1ccc(O)cc1` (stereo unspecified) [ritodrine], the “inhibition” value ([1]; 1 nM) was 0.34% (inactive), the “inhibition” value ([1]; 8.33 nM) was -0.09% (inactive) and the “inhibition” value ([1]; 100 nM) was 1.29% (inactive). For the same compound, the “inhibition” value ([1]; 833.33 nM) was -2.19% (inactive) and the “inhibition” value ([1]; 10000 nM) was -1.02% (inactive).

With `COc1ccc2c(c1)/C(=C/c1cnc[nH]1)C(=O)N2` the “inhibition” value ([1]; 1 nM) was 0.21% (inactive), the “inhibition” value ([1]; 8.33 nM) was -1.7% (inactive) and the “inhibition” value ([1]; 100 nM) was -1.87% (inactive). For the same compound, the “inhibition” value ([1]; 833.33 nM) was 4.89% (inactive) and the “inhibition” value ([1]; 10000 nM) was 6.28% (inactive).

For `O=S(=O)(O)c1cc(O)ccc1O` [etamsylate], the “inhibition” value ([1]; 1 nM) was 0.18% (inactive), the “inhibition” value ([1]; 8.33 nM) was -1.16% (inactive) and the “inhibition” value ([1]; 100 nM) was -0.81% (inactive). For the same compound, the “inhibition” value ([1]; 833.33 nM) was 0.23% (inactive) and the “inhibition” value ([1]; 10000 nM) was 1.8% (inactive).

`CO[C@H]1O[C@@H]2O[C@@]3(C)CC[C@H]4[C@H](C)CC[C@@H]([C@H]1C)[C@@]24OO3` [artemether] was tested, and the “inhibition” value ([1]; 1 nM) was 7.32% (inactive), the “inhibition” value ([1]; 8.33 nM) was 4.82% (inactive) and the “inhibition” value ([1]; 100 nM) was 2.64% (inactive). The “inhibition” value ([1]; 833.33 nM) was -2.72% (inactive) and the “inhibition” value ([1]; 10000 nM) was 0.52% (inactive).

With `CC(COc1ccccc1Cc1ccccc1)N1CCCCC1` (stereo unspecified) [benproperine] the “inhibition” value ([1]; 1 nM) was -1.82% (inactive), the “inhibition” value ([1]; 8.33 nM) was 0.63% (inactive) and the “inhibition” value ([1]; 100 nM) was -0.71% (inactive). For the same compound, the “inhibition” value ([1]; 833.33 nM) was -3.69% (inactive) and the “inhibition” value ([1]; 10000 nM) was -3.54% (inactive).

In the case of `CC[C@H](NC(=O)c1c(O)c(-c2ccccc2)nc2ccccc12)c1ccccc1` [talnetant], the “inhibition” value ([1]; 1 nM) is reported as -0.24% (inactive), the “inhibition” value ([1]; 8.33 nM) is reported as 0.6% (inactive) and the “inhibition” value ([1]; 100 nM) is reported as -1.02% (inactive). The “inhibition” value ([1]; 833.33 nM) was -1.22% (inactive) and the “inhibition” value ([1]; 10000 nM) was 2.11% (inactive).

`CCCCCCCCCCCCCCCCCC(=O)OCC(O)CO` (stereo unspecified) [monostearin] was tested, and the “inhibition” value ([1]; 1 nM) was 3.45% (inactive), the “inhibition” value ([1]; 8.33 nM) was 0.27% (inactive) and the “inhibition” value ([1]; 100 nM) was 0.45% (inactive). The “inhibition” value ([1]; 833.33 nM) was 0.48% (inactive) and the “inhibition” value ([1]; 10000 nM) was -0.08% (inactive).

For `OCc1cccnc1` [nicotinyl-alcohol-tartrate], the “inhibition” value ([1]; 1 nM) was -0.34% (inactive), the “inhibition” value ([1]; 8.33 nM) was -0.51% (inactive) and the “inhibition” value ([1]; 100 nM) was -0.17% (inactive). The “inhibition” value ([1]; 833.33 nM) was 0.73% (inactive) and the “inhibition” value ([1]; 10000 nM) was -0.73% (inactive).

`CO/N=C(\C(=O)N[C@@H]1C(=O)N2C(C(=O)OCOC(=O)C(C)(C)C)=C(/C=C\c3scnc3C)CS[C@H]12)c1csc(N)n1` [cefditoren-pivoxil] was tested, and the “inhibition” value ([1]; 1 nM) was -0.67% (inactive), the “inhibition” value ([1]; 8.33 nM) was -0.15% (inactive) and the “inhibition” value ([1]; 100 nM) was -2.07% (inactive). The “inhibition” value ([1]; 833.33 nM) was -1.49% (inactive) and the “inhibition” value ([1]; 10000 nM) was -0.51% (inactive).

In the case of `Cc1ncc[nH]1` [2-methylimidazole], the “inhibition” value ([1]; 1 nM) is reported as -0.11% (inactive), the “inhibition” value ([1]; 8.33 nM) is reported as 1.86% (inactive) and the “inhibition” value ([1]; 100 nM) is reported as 0.89% (inactive). For the same compound, the “inhibition” value ([1]; 833.33 nM) was -3.06% (inactive) and the “inhibition” value ([1]; 10000 nM) was 0.33% (inactive).
